Sampled rows, rich in hits. Any-hit rate of the full collection: about 1.6%.
Fam108B counter: blocks mouse Fam108B hydrolase in RBBP9 counter-screen | inhibition, % at 9.51 µM | recombinant Fam108B, FP-Rh probe fluorescence polarization | hit rate 0.33% among 300,000;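 active = inhibition above the screen mean inhibition plus 3 SD, computed separately per campaign, cut at about 18% in these data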;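 also: inhibitors lower polarization as less probe binds the enzyme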
PREPL inhibitor: inhibits the human prolyl oligopeptidase-like enzyme; Q4J6C6; recombinant PREPL, fluorescence polarization activity-based probe; inhibition, % at 5.96 µM; hit rate 0.68% among 320,000; in the data active = inhibition above about 43%;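 also: 0% = enzyme with DMSO and 100% = wells lacking enzyme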
Target sequence (Q4J6C6 whole entry, looked up): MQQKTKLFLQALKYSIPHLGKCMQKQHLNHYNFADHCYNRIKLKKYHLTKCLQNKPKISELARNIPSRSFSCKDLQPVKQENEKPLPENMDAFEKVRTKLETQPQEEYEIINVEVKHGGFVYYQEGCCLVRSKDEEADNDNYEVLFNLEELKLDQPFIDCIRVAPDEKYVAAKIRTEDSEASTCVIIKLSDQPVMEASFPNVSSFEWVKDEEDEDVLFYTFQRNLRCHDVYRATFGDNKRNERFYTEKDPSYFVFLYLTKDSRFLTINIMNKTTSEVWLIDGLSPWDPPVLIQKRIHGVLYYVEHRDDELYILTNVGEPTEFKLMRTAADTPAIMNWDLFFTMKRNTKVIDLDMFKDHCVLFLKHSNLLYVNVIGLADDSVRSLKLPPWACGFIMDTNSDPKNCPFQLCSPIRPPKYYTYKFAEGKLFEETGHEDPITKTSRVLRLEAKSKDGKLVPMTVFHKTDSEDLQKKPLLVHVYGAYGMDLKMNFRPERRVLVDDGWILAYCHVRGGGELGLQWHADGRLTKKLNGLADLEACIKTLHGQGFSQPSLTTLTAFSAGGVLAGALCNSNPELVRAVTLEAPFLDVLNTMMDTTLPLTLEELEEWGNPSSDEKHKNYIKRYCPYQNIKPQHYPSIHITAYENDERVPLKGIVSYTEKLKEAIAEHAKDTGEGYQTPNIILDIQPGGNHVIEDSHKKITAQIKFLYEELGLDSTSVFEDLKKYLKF
PME-1 primary: blocks human protein phosphatase methylesterase 1. recombinant PME-1, FP-Rh probe fluorescence polarization. AID 2130. Q9Y570. hit rate 0.53% among 320,000. inhibition, % at 5.9 µM;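 active = inhibition above the campaign mean of all compounds plus 3 SD, cut at about 26% in these data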;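 also: competitive labeling of PME-1 active site by serine hydrolase directed probe; 0% = PME-1 with DMSO and 100% = wells lacking PME-1 enzyme; inhibitors block probe labeling so polarization falls and inhibition rises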
LYPLA1 inh: counter-screen for PME1 inhibitors: inhibitors of human LYPLA1; hit rate 0.16% among 320,000; recombinant LYPLA1, FP-Rh probe fluorescence polarization; inhibition, % at 5.9 µM; O75608;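 active = inhibition above the mean of all tested compounds plus 3 SD, set per campaign, cut at about 14% in these data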;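 also: inhibitors block serine hydrolase probe labeling of LYPLA1 so polarization falls; 0% = enzyme with DMSO and 100% = wells lacking LYPLA1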
LYPLA2 inh: counter-screen for PME1 inhibitors: inhibitors of human LYPLA2; O95372; recombinant LYPLA2, FP-Rh probe fluorescence polarization; inhibition, % at 5.9 µM; hit rate 0.38% among 320,000; AID 2177;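 active = inhibition above the screen-wide mean plus 3 SD, limit set per campaign, cut at about 26% in these data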;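 also: 0% = LYPLA2 with DMSO and 100% = wells lacking LYPLA2 enzyme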
MEX-5 binding: C. elegans MEX-5 TCR-2 RNA binding activity | Q9XUB2 | MEX-5/FITC-TCR2 RNA binding, fluorescence polarization; stronger effect = lower value | activity score (negative = inhibition of binding), % at 10 µM | hit rate 0.38% among 300,000;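 active = inhibition past about -25% in most replicates, and total fluorescence under double the plate's negative control median, limit read from the data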;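 also: 0% = DMSO and -100% = 5 µM competing unlabeled TCR2 RNA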
Fam108b inh conf: confirmation of mouse Fam108b serine hydrolase inhibitors | shares compounds with Fam108B counter | recombinant Fam108b, FP-Rh probe fluorescence polarization | inhibition, % at 9.51 µM | hit rate 44% among 930 | AID 1978;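 active = inhibition above a limit from the primary screen, the mean over all compounds plus 3 SD, cut at about 19% in these data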;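 also: 0% = median of active Fam108b wells and 100% = catalytically dead S170A mutant; inhibitors free the probe so polarization falls as inhibition rises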
Fam108b ABPP HTS: inhibits mouse Fam108b in gel-based ABPP. inhibition, % at 20 µM. hit rate 44% among 260. recombinant Fam108b, fluorophosphonate probe. shares compounds with Fam108B counter; in the data active = inhibition above about 40%
* hit, by the source's call; x = not tested or not shown.

SMILES | Fam108B counter | PREPL inhibitor | PME-1 primary | LYPLA1 inh | LYPLA2 inh | MEX-5 binding | Fam108b inh conf | others
CCCNC(=O)Cn1cnc2sc(C(=O)N3CCN(Cc4ccc5c(c4)OCO5)CC3)c(C)c2c1=O | -2 | 8 | 1 | 3 | -1 | -1 | x
COC(=O)c1sc(-c2ccccc2)cc1NC(=O)C1CC1 | 4 | -2 | 1 | -3 | -5 | 1 | x
CCN(CC)c1ccc(C2Nc3cccc4cccc(c34)N2)c(O)c1 | 51* | 20 | 47* | -9 | 1 | x | 53* | Fam108b ABPP HTS=90*
CN(/N=C/c1ccc(O)cc1O)c1nc(-c2ccccc2)cc(-c2ccccc2)n1 | 33* | 28 | 23 | -9 | 8 | 2 | 19*
COc1ccc(-c2csc3nc(-c4ccccc4F)oc(=O)c23)cc1 | 50* | 7 | 12 | -6 | -7 | -1 | 36* | Fam108b ABPP HTS=60*
O=C(NC(=S)N1CCCCC1CO)C12CC3CC(CC(C3)C1)C2 (stereo not drawn) | -1 | -8 | -2 | -1 | 3 | -2 | x
CN(c1ccccc1)c1ccc(/C=C(\CCC(=O)O)c2nc3ccccc3s2)cc1[N+](=O)[O-] | 20* | 21 | 11 | 6 | 23 | 1 | 14
OCC1OC(Oc2cccc3ccccc23)C(O)C(O)C1O (stereo not drawn) | 2 | -6 | -1 | -2 | -2 | 2 | x
Cn1c(=O)c2c(nc(N3CCCC3)n2CC(O)CO)n(C)c1=O (stereo not drawn) | 2 | 6 | 6 | -2 | 1 | 1 | x
O=C1CCCN1CC(O)CS(=O)(=O)Cc1ccccc1 (stereo not drawn) | -1 | -4 | -3 | 1 | 8 | 1 | x
O=C(c1ccc(NS(=O)(=O)c2cccc(F)c2)cc1)N1CCCCC1 | 0 | 10 | 2 | 3 | 2 | 0 | x
O=[N+]([O-])c1cc(Cl)cc(/C=N/Nc2nc3ccccc3s2)c1O | 33* | 7 | 20 | 5 | 4 | -1 | 9
OCCNC(=S)Nc1ccc2nsnc2c1 | 28* | 22 | 24 | 14 | 12 | 0 | -1
Cc1nnc(SCC(=O)Nc2ccc3c(c2)COC3=O)n1-c1ccccc1 | -2 | -5 | 0 | 0 | 0 | 1 | x
O=C(Nc1ccc(Nc2ccccc2)cc1)Nc1ccccc1Cl | 22* | 23 | 31* | -17 | -1 | 0 | -2
Cc1ccc(N2C(=O)c3cccc4c(C(=O)O)ccc(c34)C2=O)cc1 | -4 | -7 | 2 | 2 | 8 | 3 | x
O=C(CNC(=O)Cc1ccccc1)N=Nc1c(O)[nH]c2ccccc12 | -1 | 13 | 2 | 1 | 6 | -4 | x
Oc1ccc(/C=N/Nc2ccc(Cl)nn2)c(O)c1O | 23* | 27 | -3 | -5 | 1 | -48* | -8
N#CC1=C(c2ccccc2)/C(=C/c2ccccc2)OC1=O | 19* | 0 | 11 | 8 | 4 | 1 | 23*
CC(C)(C)c1nc2scc(-c3ccc(Br)cc3)c2c(=O)o1 | 27* | 1 | -6 | 0 | 10 | 0 | 29*
O=S(=O)(O)c1cc(O)c2c(O)c(N=Nc3cc(Cl)ccc3O)c(S(=O)(=O)O)cc2c1 | 24* | 40 | 6 | -16 | -36 | -46* | -23
O=[N+]([O-])c1ccc(/C=N/Nc2ccnc3cc(Cl)ccc23)o1 | 19* | 34 | 18 | -6 | -4 | 0 | 10
CC(Oc1cccc(Cl)c1)C(=O)N(C)CC(=O)Nc1ccc(N2CCOCC2)cc1 (stereo not drawn) | 3 | 17 | 3 | 3 | 3 | -1 | x
Cc1nc2scc(-c3ccc(Cl)cc3)c2c(=O)o1 | 46* | 6 | -7 | 1 | 4 | x | 79* | Fam108b ABPP HTS=80*
COc1cccc(CCN2CCC(CNS(=O)(=O)c3cc(-c4cc(C)no4)ccc3OC)CC2)c1 | -5 | -12 | 3 | -2 | -1 | -6 | x

Bioassay records as filed in PubChem BioAssay.
